SKKanGAS inh: inhibitors of SKKanGAS S. pyogenes growth in kanamycin (SK-promoter or general growth effect) | BacTiter-Glo, 6 h | inhibition, % at 7.5 µM | 300,000 tested, 1.3% active;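 active = mean replicate score, as percent of positive control median, at least 50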;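 note: strain carries kanamycin resistance gene driven by streptokinase promoter and grows in 40 µg/ml kanamycin; loss of luminescence reflects streptokinase promoter inhibition or plain growth inhibition; 0% = median of DMSO wells and 100% = positive control at its reference dose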
NR3A LBD binder: modulates the human NR3A ligand-binding domain; NR3A LBD differential scanning fluorimetry, Tm shift; 0% = protein alone, 100% = glycine-bound protein; Tm shift relative to glycine control, % at 25 µM; 340,000 tested, 2.5% active;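 active = melting temperature shift of at least 10% of the positive control shift, at one fixed dose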
MPTP block: permeability transition pore inhibition; inhibition, % at 10 µM; 360,000 tested, 1.4% active; AID 602449; isolated mouse mitochondria, Ca2+ swelling absorbance, 30 min;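 active = inhibition of 50% or more, scaled per plate between neutral and stimulator controls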;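 note: 0% = DMSO wells given calcium and 100% = 1 mM EGTA wells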
CSC inhib: cancer stem cell inhibition | cancer stem cell-like cells viability, luminescence | inhibition, % at 7.5 µM | 300,000 tested, 1.1% active; in the data active = inhibition above about 75%; tested in HMLE shEcad cells
Mdm2 MdmX PPI: disrupts the human Mdm2-MdmX interaction; O15151+Q00987; SaOS-2 split-luciferase Mdm2/MdmX complementation, luminescence; inhibition, % at 8 µM; 330,000 tested, 3% active;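 active = inhibition of at least 50% at 8 µM in the primary screen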
Target sequence (O15151 whole entry, looked up): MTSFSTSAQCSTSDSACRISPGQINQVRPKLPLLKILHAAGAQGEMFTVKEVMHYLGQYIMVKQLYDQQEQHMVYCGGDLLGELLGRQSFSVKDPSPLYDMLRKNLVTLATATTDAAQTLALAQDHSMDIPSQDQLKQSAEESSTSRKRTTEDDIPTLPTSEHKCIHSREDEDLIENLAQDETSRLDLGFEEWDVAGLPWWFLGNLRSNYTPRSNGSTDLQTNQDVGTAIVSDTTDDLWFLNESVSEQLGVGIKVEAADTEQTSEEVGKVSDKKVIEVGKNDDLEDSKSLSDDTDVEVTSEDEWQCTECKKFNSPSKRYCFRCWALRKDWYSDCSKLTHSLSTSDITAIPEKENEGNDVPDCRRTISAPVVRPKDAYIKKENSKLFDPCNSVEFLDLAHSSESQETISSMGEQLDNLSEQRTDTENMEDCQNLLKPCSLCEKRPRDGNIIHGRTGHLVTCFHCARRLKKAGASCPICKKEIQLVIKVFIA
Target sequence (Q00987 whole entry, looked up): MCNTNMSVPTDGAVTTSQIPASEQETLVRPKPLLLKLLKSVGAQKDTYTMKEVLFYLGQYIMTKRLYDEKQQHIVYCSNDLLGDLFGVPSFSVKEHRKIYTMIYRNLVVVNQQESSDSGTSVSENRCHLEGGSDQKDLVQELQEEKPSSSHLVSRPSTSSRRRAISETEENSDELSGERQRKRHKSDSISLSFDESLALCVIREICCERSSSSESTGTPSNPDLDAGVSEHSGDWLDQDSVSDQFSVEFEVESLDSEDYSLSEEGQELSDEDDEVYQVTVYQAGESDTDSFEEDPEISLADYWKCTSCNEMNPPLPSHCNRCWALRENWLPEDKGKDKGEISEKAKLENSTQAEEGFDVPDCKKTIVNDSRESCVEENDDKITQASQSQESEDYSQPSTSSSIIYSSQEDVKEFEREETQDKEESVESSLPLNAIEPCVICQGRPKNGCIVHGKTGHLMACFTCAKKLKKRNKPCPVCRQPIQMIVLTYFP
Beta cell apopt: beta cell apoptosis inhibition | INS-1E cytokine-induced death, ATP luminescence, 48 h; percent of positive-control rescue, neutral wells zero | protection from apoptosis, % (test concentration not listed) | 300,000 tested, 0.8% active | AID 435005;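 active = Every replicate reaches about 75%, or at least half do and their mean reaches it too, limit read from the data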;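 note: 0% = cytokine-treated negative control wells and 100% = positive control rescue; higher means more ATP so stronger rescue from cytokine killing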
The depositor's hits bear a star. Shown are actives, neighbours in structure and some others; about 6.9% of the full set was active somewhere.

`Cc1ccc(N2CC(C(=O)Nc3c4c(nn3C(C)(C)C)CS(=O)(=O)C4)CC2=O)cc1` (configuration not stated) gave SKKanGAS inh 4.1, NR3A LBD binder 1.7, MPTP block -0.7, CSC inhib 5.5, Mdm2 MdmX PPI -6.7 and Beta cell apopt -2.9.
NC(=S)N/N=C\c1ccccc1OCc1ccccc1 was read as SKKanGAS inh -4.3, NR3A LBD binder -1.9, MPTP block 0.5, CSC inhib 6.0, Mdm2 MdmX PPI 22.9 and Beta cell apopt 1.6.
Screening Nc1nc(N)c2sc3nc(C(F)(F)F)cc(C(F)(F)F)c3c2n1 returned SKKanGAS inh -4.0, NR3A LBD binder 31.9*, MPTP block 0.2, Mdm2 MdmX PPI 0.4 and Beta cell apopt -1.8.
`CCCCCCOc1ccc(/C(N)=N/O)cc1` gave SKKanGAS inh -11.8, NR3A LBD binder -0.7, MPTP block -3.3, CSC inhib 23.4, Mdm2 MdmX PPI -79.9 and Beta cell apopt 0.1.
O=S(=O)(Nc1ccc2c(c1)OCCO2)c1c(F)cccc1F was read as SKKanGAS inh 1.9, NR3A LBD binder -0.1, MPTP block -0.8, Mdm2 MdmX PPI 12.3 and Beta cell apopt 0.1.
Screening CCC1(CC)NC(=O)N(CC(=O)OCC(=O)c2ccccc2OC)C1=O returned SKKanGAS inh -7.5, NR3A LBD binder -0.9, MPTP block -0.3, CSC inhib -8.9, Mdm2 MdmX PPI 29.6 and Beta cell apopt -6.1.
Screening Cc1ccc2nc(N/C(=N/S(=O)(=O)c3ccc(F)cc3)c3ccccc3)sc2c1 returned SKKanGAS inh 51.0*, NR3A LBD binder -7.5, MPTP block 28.3, CSC inhib 20.7, Mdm2 MdmX PPI -25.7 and Beta cell apopt 5.3.
For CCOc1ccc(S(=O)(=O)N2CCCC(C(=O)N3CCN(c4ccccc4)CC3)C2)cc1 (configuration not stated) the results were SKKanGAS inh -17.7, NR3A LBD binder -0.9, MPTP block 1.4, CSC inhib -2.3, Mdm2 MdmX PPI 3.1 and Beta cell apopt 4.4.
Cc1ccc(NC(=O)c2cc(S(=O)(=O)NCCC3=CCCCC3)ccc2F)cc1 was read as SKKanGAS inh 16.3, NR3A LBD binder 14.4*, MPTP block 20.2, Mdm2 MdmX PPI 8.4 and Beta cell apopt 105.3*.
Screening CC(=O)Nc1ccc(Cl)cc1C(=O)c1ccc[nH]1 returned MPTP block -0.8.
For COc1ccc(-c2noc(CCC(=O)Nc3cccc(C)c3)n2)cc1 the results were SKKanGAS inh -0.3, NR3A LBD binder 2.0, MPTP block -0.9, CSC inhib -8.3, Mdm2 MdmX PPI -10.9 and Beta cell apopt -10.1.
For CSc1ccccc1OCc1cc(C(=O)NCCN2CCCc3ccccc32)no1 the results were SKKanGAS inh 4.7, NR3A LBD binder 11.9*, MPTP block -0.3, CSC inhib -2.2, Mdm2 MdmX PPI -20.3 and Beta cell apopt -6.4.
For Cn1c2ccccc2c(=O)c2cc(C#Cc3cccc(N)c3)ccc21 the results were NR3A LBD binder 22.5*, MPTP block 0.6, CSC inhib 49.9, Mdm2 MdmX PPI -166.9 and Beta cell apopt 6.7.
For CC(c1ccco1)N(C(=O)c1ccccc1NS(=O)(=O)c1cc([N+](=O)[O-])ccc1Cl)c1ccccn1 (configuration not stated) the results were SKKanGAS inh 6.7, NR3A LBD binder -7.6, MPTP block 0.6, CSC inhib -3.1, Mdm2 MdmX PPI 14.6 and Beta cell apopt -3.2.
CCCCC(=O)Nc1nc(C)c(-c2csc(Nc3cc(OC)ccc3OC)n2)s1 was read as SKKanGAS inh 9.4, NR3A LBD binder -4.3, MPTP block 8.0, CSC inhib 81.3*, Mdm2 MdmX PPI 39.1 and Beta cell apopt 2.7.
For Cc1ccccc1OCC(=O)NNC(=S)NC(=O)c1ccco1 the results were SKKanGAS inh 114.6*, NR3A LBD binder -0.1, MPTP block -2.2, Mdm2 MdmX PPI 8.4 and Beta cell apopt 6.2.
O=C1CC(N(CCc2ccccc2)C(=S)Nc2cc(Cl)ccc2Cl)C(=O)N1c1c(Cl)cccc1Cl (configuration not stated) was read as SKKanGAS inh 29.4, NR3A LBD binder 16.2*, MPTP block -2.7, CSC inhib 106.7*, Mdm2 MdmX PPI 31.5 and Beta cell apopt 29.9.
O=C(NCCc1c[nH]c2ccccc12)c1cc([N+](=O)[O-])cc([N+](=O)[O-])c1 was read as SKKanGAS inh 2.9, NR3A LBD binder -0.5, MPTP block 0.5, CSC inhib 1.6, Mdm2 MdmX PPI 33.4 and Beta cell apopt -1.8.
For Cc1cc(SCC(=O)c2ccc(O)c(O)c2)nc2ccccc12 the results were SKKanGAS inh 12.8, NR3A LBD binder 12.0*, MPTP block 6.2, CSC inhib 31.2, Mdm2 MdmX PPI 27.9 and Beta cell apopt -4.0.
Screening N#CC1CC(c2ccc([N+](=O)[O-])cc2)=NN1c1ccc([N+](=O)[O-])cc1 (configuration not stated) returned SKKanGAS inh 14.8, NR3A LBD binder 19.6*, MPTP block 3.0, CSC inhib 30.9, Mdm2 MdmX PPI -5.7 and Beta cell apopt 12.6.
CN(C)S(=O)(=O)c1ccc(C(=O)NCc2nnc(SCC(=O)c3ccccc3)o2)cc1 was read as SKKanGAS inh 28.8, NR3A LBD binder -2.2, MPTP block -0.6, CSC inhib 10.6, Mdm2 MdmX PPI 21.5 and Beta cell apopt -2.6.
For C=CCN(CC=C)Cc1c(O)ccc2c(=O)c(-c3ccccc3)coc12 the results were SKKanGAS inh -6.0, NR3A LBD binder -0.8, MPTP block -0.5, CSC inhib -8.7, Mdm2 MdmX PPI 7.2 and Beta cell apopt 2.7.
`CC1(C(=O)NS(=O)(=O)Cc2ccccc2C(F)(F)F)CCN1C(=O)c1cccc(F)c1` (configuration not stated) gave MPTP block 0.7.
Screening O=C(N/N=C/c1ccc(F)cc1)c1cc(-c2ccc3c(c2)OCO3)n[nH]1 returned SKKanGAS inh -0.7, NR3A LBD binder 29.2*, MPTP block 3.2, CSC inhib 24.7, Mdm2 MdmX PPI 0.9 and Beta cell apopt 16.0.
For Cc1nc2ccccc2c(=O)n1/N=C/c1cc(Br)ccc1O the results were SKKanGAS inh 25.5, NR3A LBD binder -20.9, MPTP block -0.7, CSC inhib 0.7, Mdm2 MdmX PPI 6.8 and Beta cell apopt 38.0.
O=C(Nc1ccc(NC(=O)c2ccc3c(c2)OCCO3)cc1)c1ccccc1 was read as SKKanGAS inh 10.7, NR3A LBD binder 11.9*, MPTP block 0.8, CSC inhib 10.5, Mdm2 MdmX PPI 5.2 and Beta cell apopt 2.8.
For Cc1ccc(NC(=O)c2ccc(NC(=O)c3ccccc3)cc2)cc1C the results were SKKanGAS inh 4.7, NR3A LBD binder 17.0*, MPTP block -0.2, CSC inhib -9.9, Mdm2 MdmX PPI 38.0 and Beta cell apopt -3.5.
For Cc1ccc(Oc2cc(NC(=O)CCCn3nc([N+](=O)[O-])cc3C)cc([N+](=O)[O-])c2)cc1 the results were SKKanGAS inh 22.7, NR3A LBD binder 10.2*, MPTP block 5.3, CSC inhib 40.0, Mdm2 MdmX PPI 9.7 and Beta cell apopt 12.5.
`CSCCC(NC(=O)c1ccccc1Cl)C(=O)NCCOc1ccc(C)cc1` (configuration not stated) gave MPTP block -0.4.

Assay outcomes (PubChem BioAssay)
